Results reported in PubChem BioAssay (NCATS).
Records with an inconclusive call do not appear. Active and inactive are the calls of the source. Calls come from the whole dose curve; as a rule, active = well fitted cell-killing curve with a large enough effect; inconclusive = small, poorly fitted or top-dose-only effect, or effect the other way; inactive = no such curve, though single readings can be large or run the other way.

Assay: Quantitative High-Throughput drug screen in 47 multiple myeloma cell lines against the NCATS MIPE library collection: AMO1_DSMZ cell viability assay (AID 1918927; note: nearly all actives have a fitted effect of over 30% in size)
Conditions: AMO1 myeloma cells viability, CellTiter-Glo ATP luminescence, 48 h; series mostly up to 45.8 µM
Excerpt: PI: Beverly A. Mock Ph.D.
Laboratory of Cancer Biology and Genetics,
Center for Cancer Research, National Cancer Institute,
National Institute of Health, Bethesda, Maryland
Drug resistance and disease progression are common in multiple myeloma (MM) patients, underscoring the need for new therapeutic combinations. […] We hypothesized that effective combinations would reduce MYC expression and enhance p16 activity. […] These preclinical data identify potentially useful drug combinations for evaluation in drug-resistant MM and reveal potential mechanisms of combined drug sensitivity.
Described herein is the primary MIPE qHTS used to cherrypick compounds. Validated compounds were then further tested for potential synergistic activiy.
[1] Peat TJ, Gaikwad SM, Dubois W, Gyabaah-Kessie N, Zhang S, Gorjifard S, Phyo Z, Andres M, Hughitt VK, Simpson RM, Miller MA, Girvin AT, Taylor A, Williams D, D'Antonio N, Zhang Y, Rajagopalan A, Flietner E, Wilson K, Zhang X, Shinn P, Klumpp-Thomas C, McKnight C, Itkin Z, Chen L, Kazandijian D, Zhang J, Michalowski AM, Simmons JK, Keats J, Thomas CJ, Mock BA. Drug combinations identified by high-throughput screening promote cell cycle transition and upregulate Smad pathways in myeloma. Cancer Lett. 2023 Aug 1;568:216284. doi: 10.1016/j.canlet.2023.216284. Epub 2023 Jun 24. PMID: 37356470; PMCID: PMC10408729.
SEQUENCE No. (e.g., 1, 2, 3, etc.); […] (e.g., Cells, Incubation, Reagent, etc.); VALUE and DESCRIPTION.
1; Cells; 5 uL; white, solid bottom 1536-well Greiner assay plate.
2; Compounds; 23 nL; Kalypsis pin tool (Wako USA) equipped with a 1536-well pin head to transfer to the assay plates.
3; Incubation; 48 hours; 37C incubation.
4; Reagent;5uL; CellTiter Glo (Promega).
5; Detector; 425V; Luminescence; Viewlux PerkinElmer.
NOTES (numbers refer to Sequence numbers above)
1. The cell-based screening methods employed in this study were like those previously published. Briefly, the corresponding myeloma cell lines were screened in 1,536-well plates with 500 cells, 5-uL per well for inhibition of cell viability (assessed by measuring ATP levels with CellTiterGlo).
2. NCATS MIPE 4.0 library of approved and investigational drugs were added using the Kalypsis pin tool. Wells treated with DMSO only for 100% viability and media only wells for 0% viability were used as controls.
3. The assay plates were covered and incubated for 48 hours in a 37C, 5% CO2 incubator with controlled humidity.
4. After 48 hours, CellTilter-GloTM luminescent substrate mix (Promega) reagent was added to the assay plate and plates we incubated for 5 min at room temperature.
5. Signal was measured as median relative luminescence units on a ViewLux (PerkinElmer) multiplate reader.
[1] Heske CM, Davis MI, Baumgart JT, Wilson K, Gormally MV, Chen L, Zhang X, Ceribelli M, Duveau DY, Guha R, Ferrer M, Arnaldez FI, Ji J, Tran HL, Zhang Y, Mendoza A, Helman LJ, Thomas CJ. Matrix Screen Identifies Synergistic Combination of PARP Inhibitors and Nicotinamide Phosphoribosyltransferase (NAMPT) Inhibitors in Ewing Sarcoma. Clin Cancer Res. 2017 Dec 1;23(23):7301-7311. doi: 10.1158/1078-0432.CCR-17-1121. Epub 2017 Sep 12. PMID: 28899971; PMCID: PMC6636827.
Potency is the fitted concentration of half-maximal effect.

Structure (SMILES)	Potency
C[C@]12CCC(=O)C(O)=C1CC[C@@H]1[C@H]3CCC(=O)[C@@]3(C)CC[C@@H]12	inactive
COc1ccc2c(c[n+](C)c3c4cc5c(cc4ccc23)OCO5)c1OC	6.62 µM (active)
O=C(Nc1ccncc1)C(=O)c1cn(Cc2ccc(Cl)cc2)c2ccccc12	0.0166 µM (active)
O=C(Oc1ccc([N+](=O)[O-])cc1)N1CCN(Cc2cccc(Oc3ccccc3)c2)CC1	inactive
CCNC(=O)CC1N=C(c2ccc(Cl)cc2)c2cc(OC)ccc2-n2c(C)nnc21 (stereo not given)	10.5 µM (active)
O=[N+]([O-])c1ncc[nH]1	inactive
COc1cc([C@@H]2c3cc4c(cc3[C@@H](O)C3COC(=O)C32)OCO4)cc(OC)c1O (stereo not given in full)	0.001 µM (active)
CC(C)N(CCNC(=O)CN1CCCC1=O)C(C)C	inactive
COC[C@H]1OC(=O)c2coc3c2[C@@]1(C)C1=C(C3=O)[C@@H]2CC[C@H](O)[C@@]2(C)C[C@@H]1OC(C)=O	5.26 µM (active)
CCN(CC)C(=O)c1ccc(C2=CC3(CCNCC3)Oc3cccc(O)c32)cc1	inactive
Cc1c(C(=O)Nc2cccc(C(F)(F)F)c2)cc(-c2ccccc2)n1CCCN1CCOCC1	8.33 µM (active)
C[C@]12CC[C@H](O)CC1=CC[C@H]1[C@H]3CCC(=O)[C@@]3(C)CC[C@@H]12	18.7 µM (active)
CCC(=O)OC1CCC2C3CCC4=CC(=O)CC[C@@]4(C)C3CC[C@]12C (stereo not given in full)	inactive
COc1ccc(C(=O)c2c(C)n(CCN3CCOCC3)c3cc(I)ccc23)cc1	11.8 µM (active)
CC(C)[C@]12O[C@@H]1[C@@H]1O[C@]13[C@]1(O[C@H]1C[C@@H]1C4=C(CC[C@@]13C)C(=O)OC4)[C@H]2O	inactive
CN(C)NC(=O)CCC(=O)O	inactive
CCOC(=O)c1c(C(C#N)=CN)c2ccc(Cl)c(Cl)c2n1C	inactive
C[C@@H]1[C@H](O)[C@@H](C)C=CC=CCCC=CC=CC=CC=C[C@H](O[C@H]2O[C@@H](C)[C@H](O)[C@@H](N)[C@@H]2O)CC2O[C@](O)(C[C@@H](O)[C@H](O)CC[C@@H](O)C[C@@H](O)C[C@@H](O)CC(=O)O[C@H]1C)C[C@H](O)[C@H]2C(=O)O	inactive
CC1(N2CCC(n3c([C@@H]4CCCNC4)nc4ccccc43)CC2)CCCCCCC1	26.4 µM (active)
COc1ccc2c(c1)[C@]13CCCCC1C(C2)N(C)CC3 (stereo not given in full)	inactive

Structure (SMILES)	Potency
c1cc2c(cc1[C@H]1OC[C@H]3[C@H]1CO[C@H]3c1ccc3c(c1)OCO3)OCO2	inactive
CCN1CCN(C(=O)Cc2ccc(Nc3ncc(F)c(Nc4ccc(C(=O)Nc5ccccc5Cl)cc4)n3)cc2)CC1	1.05 µM (active)
CC[C@@]1(O)C(=O)OCc2c1cc1n(c2=O)Cc2cc3ccccc3nc2-1	0.0235 µM (active)
CC(C)[C@H]1C(=O)N[C@H](CO)Cc2c[nH]c3cccc(c23)N1C	inactive
O=C(NCC1CCOCC1)c1cnc(Nc2ccc(Cl)cc2Cl)nc1C(F)(F)F	18.7 µM (active)
COc1ccc2c(c1)CN(C)CC2c1ccc(Cl)c(Cl)c1 (stereo not given)	23.5 µM (active)
O=C(O)CNC(=O)c1c(O)c2ccccc2n(Cc2ccccc2)c1=O	inactive
CC[C@H]1C=CC=CC[C@@H](C)[C@H](O)[C@@](C)(O)C(=O)[C@@H](C)[C@H](O)[C@@H](C)C(=O)[C@@H](C)[C@H](O)[C@@H](C)C=CC(=O)O[C@@H]2[C@@H](C)[C@H](CC1)O[C@]1(CC[C@H](C)[C@H](C[C@@H](C)O)O1)[C@H]2C	0.0059 µM (active)
CC[C@@H]1[C@@H](C)O[C@@](O)([C@@H](C)[C@H](O)[C@H](C)[C@H]2OC(=O)C=CC=C[C@@H](C)[C@@H]([C@@H](C)[C@@H](O)[C@H](C)[C@@]3(O)C[C@H](O[C@H]4C[C@H](O)[C@H](O)[C@H](C)O4)[C@H](CC)[C@@H](C)O3)OC(=O)C=CC=C[C@@H]2C)C[C@H]1O[C@H]1C[C@H](O)[C@H](O)[C@H](C)O1	0.332 µM (active)
CC(C)(C)c1cc(C=C(C#N)C#N)cc(Br)c1O	26.4 µM (active)
O=c1[nH]c2ccc(Cl)cc2c(N[C@@H]2CN3CCC2CC3)c1-c1nc2ccccc2[nH]1	0.0743 µM (active)
CCOP(=O)(OCC)C(C)NC(=O)N(CCCl)N=O (stereo not given)	inactive
CSCC[C@@H](NC(=O)[C@@H](Cc1ccccc1)NC(=O)CNC(=O)CNC(=O)[C@@H](N)Cc1ccc(O)cc1)C(=O)O	inactive
CC(C)N[C@@H]1CCn2c(=O)[nH]c3cccc(c32)[C@@H]1O	5.9 µM (active)
N=c1c2c(-c3ccccc3)c(-c3ccccc3)n(Cc3ccccc3)c2ncn1C1CCC(O)CC1 (stereo not given)	0.526 µM (active)
O=S(=O)(F)Cc1ccccc1	inactive
C[C@@]12OC(=O)[C@]1([C@@H](O)[C@@H]1C=CCCC1)NC(=O)[C@H]2CCCl	0.0118 µM (active)
c1ccc2c(CN3CCNCC3)cccc2c1	inactive
CCNC(=O)C[C@@H]1N=C(c2ccc(Cl)cc2)c2cc(OC)ccc2-n2c(C)nnc21	0.372 µM (active)
C[C@]12CC[C@@H]3[C@@H](CCC4=CC(=O)CC[C@@H]43)[C@@H]1CC[C@@H]2OC(=O)CCc1ccccc1	inactive
